From PubChem BioAssay AID1159580 (chemical genetic matrix, 2015)
“And” between values parts separate entries of the source, which are not always exact repeats. Equal entries are not always repeated. The whole screen tested about 5,500 compounds, of which about 2,000 (36%) were called active. Inconclusive results (about 18%) are left out. Cut-off read from the data, not from the text of the source: active = normalized growth mostly below about 0.91 (no sharp cut-off); inconclusive = no clear call, values can overlap the other calls; inactive = mostly above about 0.92. This is one part of the list.

Experiment: chemical genetic growth profiling, strain panel (AID 1159580);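 note: tested at 20 µM; growth read once vehicle control cultures reached saturation at 30 °C; 1 = growth at the plate median or of vehicle wells; lower values mean less growth of the strain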
Conditions: S. cerevisiae deletion strains, growth OD

Measured: normalized growth

CC(NCCc1ccc(O)cc1)C(O)c1ccc(O)cc1 (centres undefined)
inactive: locus YAL021C, strain ccr4, stronger effect = lower value 0.997 | locus YAL030W, strain snc1, stronger effect = lower value 1.01 | locus YBL061C, strain skt5, stronger effect = lower value 0.991 | locus YBR009C, strain hhf1, stronger effect = lower value 1.04 | locus YBR021W, strain FUR4, stronger effect = lower value 0.962 | locus YBR023C, strain chs3, stronger effect = lower value 0.989 | locus YBR171W, strain sec66, stronger effect = lower value 0.994 | locus YBR229C, strain ROT2, stronger effect = lower value 0.988 | locus YBR231C, strain swc5, stronger effect = lower value 1.01 | locus YBR279W, strain paf1, stronger effect = lower value 0.978 | locus YCL011C, strain gbp2, stronger effect = lower value 0.991 | locus YCL016C, strain dcc1, stronger effect = lower value 0.968 | locus YCL029C, strain bik1, stronger effect = lower value 0.977 | locus YCL061C, strain MRC1, stronger effect = lower value 0.999 | locus YCL069W, strain vba3, stronger effect = lower value 0.973 | locus YCR088W, strain abp1, stronger effect = lower value 0.997 | locus YDL005C, strain med2, stronger effect = lower value 0.983 | locus YDL035C, strain GPR1, stronger effect = lower value 0.982 | locus YDL040C, strain nat1, stronger effect = lower value 0.99 | locus YDL074C, strain BRE1, stronger effect = lower value 0.999 | locus YDL101C, strain DUN1, stronger effect = lower value 0.985 | locus YDL134C, strain PPH21, stronger effect = lower value 0.977 | locus YDL185W, strain tfp1, stronger effect = lower value 0.979 | locus YDL192W, strain arf1, stronger effect = lower value 0.982 | locus YDR001C, strain nth1, stronger effect = lower value 0.998 | locus YDR069C, strain doa4, stronger effect = lower value 1.01 | locus YDR101C, strain arx1, stronger effect = lower value 0.997 | locus YDR137W, strain rgp1, stronger effect = lower value 0.982 | locus YDR150W, strain NUM1, stronger effect = lower value 0.994 | locus YDR159W, strain sac3, stronger effect = lower value 1 | locus YDR162C, strain NBP2, stronger effect = lower value 0.984 | locus YDR195W, strain ref2 0.99 | locus YDR297W, strain sur2, stronger effect = lower value 1.01 | locus YDR318W, strain mcm21, stronger effect = lower value 0.986 | locus YDR334W, strain swr1, stronger effect = lower value 0.984 | locus YDR335W, strain msn5, stronger effect = lower value 0.952 | locus YDR388W, stronger effect = lower value 0.981 | locus YDR502C, strain sam2, stronger effect = lower value 0.983 | locus YEL003W, strain gim4, stronger effect = lower value 0.999 | locus YEL037C, strain rad23, stronger effect = lower value 0.954 | locus YEL061C, strain CIN8 (second series), stronger effect = lower value 0.989 | locus YEL061C, strain CIN8, stronger effect = lower value 0.993 | locus YER015W, strain faa2, stronger effect = lower value 0.995 | locus YER016W, strain bim1, stronger effect = lower value 0.984 | locus YER110C, stronger effect = lower value 0.977 | locus YER111C, strain swi4, stronger effect = lower value 0.979 | locus YER155C, strain BEM2 (second series), stronger effect = lower value 0.948 | locus YER155C, strain BEM2, stronger effect = lower value 0.983 | locus YER167W, strain BCK2, stronger effect = lower value 0.983 | locus YFR010W, strain ubp6, stronger effect = lower value 0.922 | locus YGL078C, strain dbp3, stronger effect = lower value 0.984 | locus YGL086W, strain mad1, stronger effect = lower value 0.987 | locus YGL167C, strain pmr1, stronger effect = lower value 0.997 | locus YGL173C, strain kem1, stronger effect = lower value 1.02 | locus YGL227W, strain vid30, stronger effect = lower value 0.993 | locus YGL240W, strain doc1, stronger effect = lower value 1.02 | locus YGL248W, strain PDE1, stronger effect = lower value 0.996 | locus YGR078C, strain PAC10, stronger effect = lower value 1 | locus YGR135W, strain pre9, stronger effect = lower value 0.972 | locus YGR229C, strain SMI1, stronger effect = lower value 0.989 | locus YGR252W, strain gcn5, stronger effect = lower value 0.946 | locus YHR013C, strain ard1, stronger effect = lower value 0.953 | locus YHR027C, strain rpn1, stronger effect = lower value 1.01 | locus YHR030C, strain SLT2, stronger effect = lower value 0.986 and 1 | locus YHR079C, strain IRE1 (second series), stronger effect = lower value 0.979 | locus YHR079C, strain IRE1, stronger effect = lower value 1.01 | locus YHR094C, strain hxt1, stronger effect = lower value 0.978 | locus YHR129C, strain ARP1, stronger effect = lower value 0.986 | locus YHR200W, strain rpn10, stronger effect = lower value 0.985 | locus YIL066C, strain RNR3, stronger effect = lower value 0.99 | locus YIL073C, strain SPO22, stronger effect = lower value 0.946 | locus YIL125W, strain kgd1, stronger effect = lower value 0.99 | locus YIR030C, strain dcg1, stronger effect = lower value 0.983 | locus YJL092W, strain hpr5, stronger effect = lower value 0.973 | locus YJL095W, strain BCK1 (second series), stronger effect = lower value 0.998 | locus YJL095W, strain BCK1, stronger effect = lower value 1.03 and 1.02 | locus YJL115W, strain asf1, stronger effect = lower value 0.975 | locus YJL129C, strain trk1, stronger effect = lower value 0.973 | locus YJL134W, strain LCB3, stronger effect = lower value 0.99 | locus YJL154C, strain vps35, stronger effect = lower value 0.983 | locus YJL164C, strain tpk1, stronger effect = lower value 0.987 | locus YJL166W, strain qcr8, stronger effect = lower value 1.03 | locus YJL168C, strain set2, stronger effect = lower value 0.983 | locus YJL187C, strain SWE1 (second series), stronger effect = lower value 1 | locus YJL187C, strain SWE1, stronger effect = lower value 0.998
active: locus YAL026C, strain drs2, stronger effect = lower value 0.504 | locus YDR392W, strain spt3, stronger effect = lower value 0.189 | locus YGL253W, strain hxk2, stronger effect = lower value 0.766 | locus YHR142W, strain chs7, stronger effect = lower value 0.812
